Results with a measured potency or affinity are listed apart. Active and inactive are the calls of the source.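 The calls were made as follows: active = growth inhibitors whose fitted half-maximal dose is no more than twice the top valid dose; inconclusive = flat curve with 30 to 70% inhibition, or unreliable fit; inactive = the rest.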
Experiment: antimalarial activity against Dd2 parasites – SYBR Green fluorescence, erythrocytes, dry powder, set 2, dose response (AID 1159574)

Row | SMILES | outcome
1 | O=C(c1ccccc1F)N1CC(=O)N2[C@@H](CO)[C@H](c3ccc(-c4cccnc4)cc3)[C@@H]2C1 | inactive
2 | O=C(c1ccccc1F)N1CC(=O)N2[C@@H](CO)[C@@H](c3ccc(-c4cccnc4)cc3)[C@@H]2C1 | inactive

Reference: PubChem BioAssay AID1159574 (Broad Institute, 2015)
